Bioassay records (PubChem BioAssay)
This is a sample that favours compounds with a hit; in the whole collection about 1.1% have one here.
RPL19A-GFP yeast = RPL19A-GFP expression modulators in yeast, primary screen, cell-based, S. cerevisiae, multiplex flow cytometry, MLPCN. S. cerevisiae RPL19A-GFP strain, 3 h; active compounds read low. percent response vs DMSO, % at 10 µM. 0.3% of 330,000 active;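 active = percent response vs DMSO below 50%; inconclusive = fewer than 70 events counted for the yeast strain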;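 also: median channel GFP fluorescence of the barcoded RPL19A-GFP strain; ratio of sample median GFP to plate DMSO average so 100% = DMSO; lower means less RPL19A-GFP as with rapamycin TOR inhibition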
VLA-4 inh = inhibition in human VLA-4 binding assay, primary screen, VLA-4 allosteric modulator project, MLPCN library, flow cytometry, VLA-4 expressing cells. Integrin alpha-4 (Homo sapiens), P13612. inhibition, % (about 7 µM as worked out from the volumes in the protocol). ligand binding flow cytometry. AID 2557, 2010. 0.2% of 330,000 active; in the data active = inhibition above about 50%
Target sequence (P13612 whole entry, looked up): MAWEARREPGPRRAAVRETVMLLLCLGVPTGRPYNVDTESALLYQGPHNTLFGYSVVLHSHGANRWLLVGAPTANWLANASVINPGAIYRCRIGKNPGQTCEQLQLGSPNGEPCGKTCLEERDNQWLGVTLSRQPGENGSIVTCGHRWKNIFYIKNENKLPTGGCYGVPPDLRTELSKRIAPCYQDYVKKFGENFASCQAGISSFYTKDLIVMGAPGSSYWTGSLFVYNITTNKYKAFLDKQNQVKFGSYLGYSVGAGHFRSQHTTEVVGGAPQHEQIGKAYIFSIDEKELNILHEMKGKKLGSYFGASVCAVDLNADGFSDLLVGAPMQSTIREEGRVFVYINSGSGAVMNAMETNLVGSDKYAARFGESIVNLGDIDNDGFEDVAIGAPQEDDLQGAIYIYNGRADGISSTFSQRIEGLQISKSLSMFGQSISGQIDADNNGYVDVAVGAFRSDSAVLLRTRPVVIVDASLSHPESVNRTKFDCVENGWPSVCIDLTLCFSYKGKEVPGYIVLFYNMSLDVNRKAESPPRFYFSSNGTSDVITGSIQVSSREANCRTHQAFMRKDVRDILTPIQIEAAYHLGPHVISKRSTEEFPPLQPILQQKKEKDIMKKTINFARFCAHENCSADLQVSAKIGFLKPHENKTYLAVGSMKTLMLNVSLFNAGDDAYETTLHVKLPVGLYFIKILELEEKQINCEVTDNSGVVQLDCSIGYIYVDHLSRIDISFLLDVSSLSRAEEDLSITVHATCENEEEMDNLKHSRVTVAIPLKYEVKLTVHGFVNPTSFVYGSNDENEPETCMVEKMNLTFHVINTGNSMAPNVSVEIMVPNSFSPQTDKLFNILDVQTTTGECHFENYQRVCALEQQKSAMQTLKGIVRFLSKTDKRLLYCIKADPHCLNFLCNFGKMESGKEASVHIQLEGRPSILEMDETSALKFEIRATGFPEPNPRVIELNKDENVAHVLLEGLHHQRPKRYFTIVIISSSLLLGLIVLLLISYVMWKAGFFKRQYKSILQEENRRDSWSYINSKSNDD
MEP2 TOR yeast = modulators of MEP2-GFP levels in yeast, primary screen, S. cerevisiae, multiplex flow cytometry, MLPCN library; GFP response vs DMSO, % at 10 µM; S. cerevisiae MEP2-GFP strain, 3 h; 100% = DMSO control level; 0.51% of 330,000 active;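 active = GFP response versus DMSO above a set limit, roughly screen mean plus 3 SD, cut at about 180% in these data; inconclusive = fewer than 70 cells counted for a yeast strain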;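 also: median GFP fluorescence of the barcode-gated MEP2-GFP cells per well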
CIT2-GFP yeast = modulators of CIT2-GFP expression in yeast, primary screen, S. cerevisiae, GFP fusion, multiplex flow cytometry, MLPCN library; S. cerevisiae CIT2-GFP strain, 3 h; 100 means same as DMSO wells; GFP response vs DMSO, % at 10 µM; 0.065% of 320,000 active;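 active = GFP response relative to DMSO above a set limit, near the screen mean plus 3 SD, cut at about 150% in these data; inconclusive = Fewer than 70 cells measured for a yeast strain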;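 also: ratio of well median GFP fluorescence to mean of DMSO wells on the plate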
LAP4 TOR yeast = modulators of LAP4-GFP expression in yeast, primary screen, S. cerevisiae, multiplex flow cytometry, MLPCN library; 3 h; median GFP as percent of DMSO wells; GFP response vs DMSO, % at 10 µM; 0.34% of 320,000 active; AID 2023, 2009;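 active = GFP response vs DMSO above a set limit, about the screen mean plus 3 SD, cut at about 150% in these data; inconclusive = under 70 cell events counted for the yeast strain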
AGP1 TOR yeast = modulators of AGP1-GFP expression in yeast TOR pathway, primary screen, cell-based, multiplex flow cytometry, S. cerevisiae, MLPCN library | 0.02% of 320,000 active | 3 h; GFP as percent of DMSO wells | AID 2066, 2009 | GFP response vs DMSO, % at 10 µM;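 active = GFP response relative to DMSO above a set limit, near screen average plus 3 SD, cut at about 150% in these data; inconclusive = fewer than 70 cells counted for the yeast strain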;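 also: median GFP channel fluorescence of the gated AGP1 strain per well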
The depositor's hits bear a star; ? = inconclusive; · = no result given; [ ] = remark or other dose.

SMILES	RPL19A-GFP yeast	VLA-4 inh	MEP2 TOR yeast	CIT2-GFP yeast	LAP4 TOR yeast	AGP1 TOR yeast
O=C(COc1cccc(Cl)c1)NNC(=S)Nc1ccccc1	109.0	1.6	102.8	113.0	91.2	108.3
CC1CN(CCOCCSc2ccc(Cl)cc2)CC(C)O1 (stereo not drawn)	102.0	27.2	99.9	104.7	87.7	99.0
Cc1ccc(S(=O)(=O)N2CCC(C(=O)OCC(=O)N3CCc4ccccc43)CC2)cc1	18.4*[may fluoresce violet]	45.6	296.2*[may fluoresce violet]	?	95.2	25.0
Cc1ccc(N/C=C/C(=O)c2ccco2)c(O)c1	55.3	7.1	307.4*[may fluoresce violet]	?	104.3	22.8
Cc1ccc2oc(C(=O)NCC(c3ccco3)N(C)C)c(C)c2c1 (stereo not drawn)	107.4	-7.0	115.3	119.9	104.2	88.1
Cc1nnsc1C(=O)Nc1ccc(S(=O)(=O)N2CCC(C)CC2)cc1	97.2	8.8	106.6	99.1	89.2	88.8
CCOC(=O)N1CCN(C(=O)CCc2nc3sc4c(c3c(=O)[nH]2)CCCC4)CC1	33.6*[may fluoresce violet]	-3.9	?	?	?	?
CC(=O)c1ccc(S(=O)(=O)Nc2cccc(-c3cn4c(n3)SCC4)c2)cc1	108.2	-0.6	104.7	106.9	91.5	101.0
CN(C)N1C(N)=C(C#N)C(c2cccnc2)C2=C1CC(C)(C)CC2=O (stereo not drawn)	·	-2.6	298.7*[may fluoresce violet]	?	81.1	?
O=C(CSCCc1ccccn1)Nc1cccnc1	40.1*[may fluoresce violet]	-7.9	?	?	?	?
CCc1nnc(NC(=O)COc2ccc3ccccc3c2)s1	47.6*[may fluoresce violet]	1.3	220.8*[may fluoresce violet]	?	68.5	12.8
O=C(Nc1ccc2nc(N3CCOCC3)sc2c1)c1ccc(F)cc1	97.5	-8.6	96.9	93.7	103.3	97.4
Nc1ncnc2c1ncn2C1O[C@H](CO)[C@@H](O)[C@@H]1O (stereo partly drawn)	100.7	18.8	97.9	100.3	108.4	99.6
O=C(CSc1nnc(NC(=O)c2ccc3c(c2)OCO3)s1)NCc1ccco1	46.8*[may fluoresce violet]	14.1	282.6*[may fluoresce violet]	?	77.0	?
COc1ccc(Nc2cc(C(=O)NCCCN3CCN(C)CC3)c3ccccc3n2)c(OC)c1	44.1*[may fluoresce violet]	1.9	772.4*[may fluoresce violet]	?	103.9	?
Cc1onc(-c2ccccc2)c1C(=O)N1CCN(c2ncccc2C(F)(F)F)CC1	94.6	6.3	106.9	153.8*[may fluoresce green]	105.2	117.7
O=C(NNC1=NCCC1)c1cccc(Br)c1	88.6	2.9	125.7	91.3	173.8*	126.7
Cc1cc(C)c(NC(=O)CN(C)C(=O)CNC(=O)c2cccs2)c(C)c1	98.4	-1.4	97.2	87.7	100.6	98.0
O=C(NCc1ccc(Cl)cc1)N1CCOCC1	105.8	0.0	103.3	102.5	93.9	99.1
COc1ccccc1NC(=S)N1CCN(c2ccccc2F)CC1	107.2	11.2	109.6	100.7	97.0	96.4
O=S(=O)(/N=C(/c1ccc(Cl)cc1)N1CCOCC1)c1ccc(Cl)cc1	·	1.7	278.6*[may fluoresce violet]	?	83.5	?
Cc1ccc(CC2CC(=O)N(CCc3ccc4c(c3)OCO4)C2=O)cc1 (stereo not drawn)	36.9*[may fluoresce violet]	5.1	213.6*[may fluoresce violet]	?	88.2	·
CCCn1c(SC(C)C(=O)NC2CC2)nnc1-c1ccncc1 (stereo not drawn)	95.3	8.8	96.9	98.6	96.0	92.2
CCOc1ccc(CNC(=O)CCCn2ccc3cc(S(=O)(=O)N4CCCC4)ccc32)cc1	22.1*[may fluoresce violet]	2.6	153.7	?	81.1	14.3
CCc1nnc(NC(=O)CSc2n[nH]c(-c3ccccc3O)n2)s1	103.0	10.1	91.2	97.3	155.3*	110.5
SMILES	RPL19A-GFP yeast	VLA-4 inh	MEP2 TOR yeast	CIT2-GFP yeast	LAP4 TOR yeast	AGP1 TOR yeast
Cc1ccc(NC(=S)N2CCSC2c2cccs2)cc1 (stereo not drawn)	107.9	-1.9	182.4*	165.3*	154.9*	116.4
COc1ccc(C(C(=O)NC2CCCCC2)N(C(=O)c2snc(C(N)=O)c2N)c2ccc(OC)cc2OC)cc1 (stereo not drawn)	105.7	6.2	100.3	97.5	91.7	98.7
O=C1CN(C(=O)COC(=O)CCS(=O)(=O)c2ccccc2Cl)c2ccccc2N1	99.3	-6.4	101.4	103.0	98.4	99.2
O=C(O)C1Sc2[nH]c(=O)sc2C2c3cc(Cl)ccc3OC(=O)C12 (stereo not drawn)	99.9	-5.0	102.8	109.5	114.1	97.0
O=C(NCc1ccc2c(c1)OCO2)c1nc(S(=O)(=O)Cc2ccccc2F)ncc1Cl	100.9	23.4	101.3	96.9	111.3	102.0
Cc1ccc(S(=O)(=O)NC(C)C(=O)N2CCOCCOCCOCCOCC2)cc1 (stereo not drawn)	89.8	3.0	97.0	84.1	77.3	89.5
COc1cccc(CC2CC(=O)N(CCc3ccc4c(c3)OCO4)C2=O)c1 (stereo not drawn)	95.0	8.2	99.3	91.9	106.8	102.0
COc1ccc(N2CCN(C(=O)C3CCCN(S(=O)(=O)c4ccc(C)cc4)C3)CC2)cc1 (stereo not drawn)	73.0	-4.0	270.3*	132.4	136.2	131.1
COc1ccc(C(=O)OCC(=O)c2ccccc2)cc1S(=O)(=O)N1CCOCC1	53.3	12.4	394.5*[may fluoresce violet]	?	76.0	?
O=S(=O)(c1ccc(N2CCOCC2)nc1)N(Cc1ccccn1)Cc1ccccn1	97.4	7.7	395.1*[may fluoresce violet]	?	78.6	22.0
CCN(CC)CCCn1c2c(c(SCC(=O)Nc3ccccc3Cl)nc1=O)CCC2	96.7	8.8	94.1	95.6	104.1	100.2
Cc1ccc(NC(=O)CCC(=O)N/N=C/c2cccnc2)cc1	102.6	-0.1	102.6	105.4	102.5	106.4
CC(C)N(CCNC(=O)c1ccc(OCC2CCCO2)cc1)C(C)C (stereo not drawn)	37.9*[may fluoresce violet]	-7.6	241.9*[may fluoresce violet]	?	61.9	?
COC(=O)C1=C(C)N(CCc2ccccc2)C(=O)C1	43.7*[may fluoresce violet]	2.6	189.3*[may fluoresce violet]	?	86.5	?
COc1ccc(OC)c(NC(=O)COC(=O)COc2c(Cl)cc(Cl)c3ccc(C)nc23)c1	21.9*[may fluoresce violet]	10.7	221.3*[may fluoresce violet]	?	74.4	?
Cc1ccc(NC(=O)c2cc(S(=O)(=O)N3CCOCC3)cn2C)cc1Cl	104.0	-13.7	96.7	124.9	114.2	116.5
Cc1ccc2c(c1)c1c(c(=O)n(-c3ccccc3C)c(=O)n1CC(=O)NCC1CCCO1)n2C (stereo not drawn)	46.0*	-2.3	117.2	91.9	84.1	70.4
COc1ccc(NC(=O)Nc2ccon2)c(OC)c1	107.4	-40.9	195.4*	143.5	131.9	104.0
Cc1nc(Nc2ccc(F)cc2)nc(Nc2ccc(F)cc2)c1[N+](=O)[O-]	99.1	-10.1	98.8	100.0	101.4	103.0
